In all, about 290,000 compounds went through this assay and about 2,600 (0.9%) were called active. This is one part of a sample in which actives are shown more often than they occur.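 How the source made its calls: active means inhibition above the mean of all tested compounds plus 3 SD, cutoff set per screening run (cut at about 7.5% in these data); inactive means the rest.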
Each compound was assayed on VIM-2 metallo-beta-lactamase (Pseudomonas aeruginosa) (assay: VIM-2 metallo-beta-lactamase inhibitors, primary screen, biochemical, epi-absorbance readout, Pseudomonas aeruginosa enzyme (AID 1527;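 further: red hydrolysis product quenches plate fluorescence so inhibitors raise well fluorescence; 0% = enzyme with DMSO and 100% = DMSO without enzyme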)). Settings: purified VIM-2, nitrocefin hydrolysis, epi-absorbance fluorescence; at 5.6 µM; active compounds read high.

SMILES | inhibition
CNC(=O)O/N=C(\N)Cc1csc2ccc(Cl)cc12 | -0.28% (inactive)
CN(C)CC1CCCCC1OC(=O)c1ccc(Cl)c(Cl)c1 (stereo not given) | 0.42% (inactive)
Cc1cc(=O)oc2c(C)c(OCC(=O)N3CCN(Cc4ccc5c(c4)OCO5)CC3)ccc12 | 41.5% (active)
COC(=O)COc1cc(C)cc2oc(=O)c3c(c12)CCCC3 | 8.38% (active)
CC(=O)c1c(C)n(C(C)C)c2ccc(O)cc12 | -2.19% (inactive)
CCOC(=O)C1(CCc2ccccc2)CCN(Cc2ccco2)CC1 | -1.92% (inactive)
Cc1cc(OCc2cc(C(=O)O)oc2C)c2c3c(c(=O)oc2c1)CCCC3 | 56.6% (active)
COCCNC(=O)CN1C2CCC1CC(O)(c1cccnc1)C2 (stereo not given) | -2.88% (inactive)
COc1ccc(-n2c(-c3ccccc3)nc3ccccc3c2=O)cc1 | -3.17% (inactive)
O=C(Cc1ccccc1[N+](=O)[O-])N1CCN(Cc2ccc3c(c2)OCO3)CC1 | 1.82% (inactive)
Cc1cc2ccccn2c1C(C[N+](=O)[O-])c1c(F)cccc1Cl (stereo not given) | 0.92% (inactive)
COc1cc2nc(N3CCN(C(=O)[C@@H]4CCCO4)CC3)nc(N)c2cc1OC | -2.29% (inactive)
O=C(N/N=C/c1c(O)n(C2CC2)c(=S)[nH]c1=O)c1ccccc1Cl | -1.56% (inactive)
Fc1ccc(N2CCN(Cc3ccc4c(c3)OCO4)CC2)cc1 | -2.76% (inactive)
CCN1CCN(C(=O)Cc2coc3cc(C)cc(C)c23)CC1 | -5.4% (inactive)
